High-throughput results (PubChem)
SMN2 splice up: increases expression of the SMN2 splice variant; 2.8% of 210,000 active; AID 1458; Potency, µM (series often up to 46.1 µM), without a hit: at the top dose activity change, positive = activation, hits mostly activators; HEK293 SMN2-luciferase splicing reporter, luminescence, 30-36 h; note: % of control where 0% means no effect; nearly all actives have a fitted effect of over 55% in size
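qHTS luciferase splicing reporter: luminescence rises when SMN2 exon 7 is included in transfected HEK293 cells. Compound exposure lasted 30-36 h at 37C, with 4.5 mM final sodium butyrate as control, followed by a ONE-Glo read.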
ELG1 repair inh: ELG1-dependent DNA repair inhibition | HEK293T ELG1-luciferase reporter, luminescence, 16 h; DNA damage induced by 5-fluorouridine | Potency, µM (top dose mostly 46.1 µM), for inactives: top-dose activity change, negative = inhibition, most hits filed as inhibitors | 2.3% of 330,000 active | AID 504467; note: % is set by controls: 0 for no effect and ±100 for the full control effect; nearly all actives have a fitted effect of over 55% in size
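Step one: seed 2,000 cells per well. Step two: pin-transfer compound or DMSO alongside 5-fluorouridine. Step three: incubate 16 hr, 37 °C, 5% CO2. Step four: add ONE-Glo, wait 30 min, read luminescence.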
NPC1 prom act: activators of NPC1 promoter; Huh7 NPC1 promoter luciferase reporter, 24 h; Potency, µM (series often up to 9.22 µM), inactives show at the top dose activation, usual class: activators; 2.4% of 320,000 active; note: % of control where 0% means no effect; nearly all actives have a fitted effect of over 60% in size
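Huh7 cells stably carrying NPC1 promoter–luciferase, plated in Opti-MEM with 10% FBS for 2 h, were exposed to compound in DMSO for 24 h at 37 °C; luciferase reagent was added for 10 min and luminescence read.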
Rab9 promoter act: activates the Rab9 promoter; Huh7 Rab9 promoter-luciferase reporter, luminescence, 24 h; Potency, µM (titrated, usually from 9.22 µM), without a hit: at the top dose activation, negative = inhibition, hits mostly activators; 2.8% of 320,000 active; AID 485297; note: % of control where 0% means no effect; nearly all actives have a fitted effect of over 60% in size
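Luciferase signal after 10 min detection reagent at ambient indicates Rab9 promoter upregulation; stably transfected Huh7 cells were treated 24 h with compound in DMSO at 37 °C, 5% CO2.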
FLuc counter: firefly luciferase modulation, counter-screen for miR-21 project; P08659; purified FLuc, Km substrates, luminescence inhibition; Potency, µM (doses to about 57.5 µM), for the others: at the top dose activity change, negative = inhibition, most hits filed as inhibitors; 6.9% of 360,000 active;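 note: plate controls were vehicle for no effect and reference inhibitor for full effect; nearly all actives have a fitted effect of over 55% in size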
Target sequence (P08659 whole entry, looked up): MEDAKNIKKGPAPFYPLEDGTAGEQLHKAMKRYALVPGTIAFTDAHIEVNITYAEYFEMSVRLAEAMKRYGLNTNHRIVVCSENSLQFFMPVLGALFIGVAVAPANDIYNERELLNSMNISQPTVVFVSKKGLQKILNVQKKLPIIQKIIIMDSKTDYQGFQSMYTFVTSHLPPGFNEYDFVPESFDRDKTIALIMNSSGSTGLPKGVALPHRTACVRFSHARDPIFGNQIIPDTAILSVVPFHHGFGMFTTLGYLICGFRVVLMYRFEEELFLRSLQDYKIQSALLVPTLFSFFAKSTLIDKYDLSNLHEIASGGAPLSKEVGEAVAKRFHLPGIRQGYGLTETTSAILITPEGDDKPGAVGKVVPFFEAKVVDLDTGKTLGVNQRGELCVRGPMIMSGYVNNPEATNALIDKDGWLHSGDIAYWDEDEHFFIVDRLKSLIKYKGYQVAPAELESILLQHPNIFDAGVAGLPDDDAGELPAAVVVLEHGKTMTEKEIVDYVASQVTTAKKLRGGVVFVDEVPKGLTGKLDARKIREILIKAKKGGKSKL
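Biochemical qHTS of compounds, final roughly 60 µM downward over six points, against 10 nM purified firefly luciferase using Km concentrations of substrates (10 uM D-luciferin, 10 uM ATP) in Tris acetate pH 7.5 buffer; luminescence output.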
ELG1 genotox: inducers of genotoxicity in HEK293T ELG1-luciferase cells | Potency, µM (top dose mostly 46 µM), inactives show top-dose activity change, positive = activation, actives largely listed as activators | HEK293T ELG1-luciferase reporter, luminescence, 16 h | 1.3% of 330,000 active; note: % of control where 0% means no effect; nearly all actives have a fitted effect of over 60% in size
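Quantitative HTS format in 1536-well plates. HEK293T ELG1-luciferase reporter cells receive test compound and are incubated 16 hr at 37 °C, 5% CO2; ONE-Glo added, 30 min room temperature, then luminescence read.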
An asterisk follows results filed as active; ? = inconclusive; / = not tested or not shown. Only some compounds are listed: those with a hit (about 9.2% of all), similar ones and a draw of the others. Calls come from the whole dose curve; as a rule, active = well fitted curve in the direction sought with a large enough effect; inconclusive = small, poorly fitted or top-dose-only effect, or another doubt; inactive = no such curve, though single readings can be large; an effect the other way counts as inactive or inconclusive. Potency is the fitted concentration of half-maximal effect.

SMILES	SMN2 splice up	ELG1 repair inh	NPC1 prom act	Rab9 promoter act	FLuc counter	ELG1 genotox
COc1ccc(Nc2nc(C)nc(N)c2S(=O)(=O)c2ccccc2)cc1	6%	/	/	/	4%	/
O=C(NC12CC3CC(CC(C3)C1)C2)c1ccc(-c2ccccc2Cl)o1	8%	?	1.1µM*	2µM*	1.9µM*	?
CCOC(=O)c1c(C)[nH]c(C=Nc2ccc(OC)cc2)c1O	11µM*	?	4µM*	2.2µM*	21µM*	?
Cc1ccc(/C=C/C(=O)NCc2cccs2)c(C)c1	/	?	?	2.8µM*	6.7µM*	?
COc1cc(NC(=O)C2=C(N3CCOCC3)/C(=C\c3ccc(Cl)cc3Cl)CC2)cc(OC)c1OC	14%	21µM*	-3%	-4%	2%	-1%
Cc1ccc(-n2ncc(N(C)C)c(Cl)c2=O)cc1	?	?	0.4µM*	1.1µM*	5.4µM*	?
CCS(=O)(=O)c1ccc(-c2cccc(NC(=O)COc3ccccc3)c2)nn1	/	14%	0%	0%	1%	6%
COc1ccc(-c2c[n+](CC(=O)c3ccccc3)c3n2CCCCC3)cc1	/	15µM*	-3%	-11%	0%	-4%
Cc1ccc(-c2cc(C(=O)N/N=C/c3c(C)nn(C)c3C)c3ccccc3n2)cc1C	?	?	29%	?	0.6µM*	?
COc1cc(/C=N/NC(=O)c2ccc3c(c2)OCCO3)c(Br)c(Br)c1O	/	?	1%	-1%	9.5µM*	9%
Cc1ccc(S(=O)(=O)N2CCN(c3ccc([N+](=O)[O-])c(NCCN4CCOCC4)c3)CC2)cc1	17%	?	-4%	1%	0%	-2%
O=C(COc1ccc(F)cc1Cl)NC1CCCCCC1	/	?	4µM*	2.2µM*	8.5µM*	?
CCCCC1=C([O-])C2N=CC=CC2=[N+](c2ccccn2)C1=O (centres undefined)	11%	5%	-5%	-2%	5%	-1%
COc1ccc(CCNC(=O)C2CCC(=O)N2CCc2ccccc2)cc1OC (centres undefined)	15%	-8%	0%	2%	5%	-1%
CC(=O)Oc1cccc(C(=O)Nc2ccc3c(c2)C(=O)N(CC2CCCO2)C3=O)c1 (centres undefined)	/	23%	22%	3%	?	3%
CCCCNC(=O)c1nn(-c2ccc(C)cc2)c(=O)c2c1c1ccccc1n2C	-5%	/	/	/	-5%	/
CCOC(=O)c1ccc(-c2ccc(/C=N/NC(=O)CN(c3ccccc3Cl)S(C)(=O)=O)o2)cc1	11µM*	?	?	?	?	-6%
COc1cc(C(=O)OCC(=O)Nc2c(F)cccc2F)cc(OC)c1C	-7%	19%	-5%	4%	-3%	5%
O=C(CN1CCOCC1)Nc1ccc(-c2nc3ccccc3[nH]2)cc1	25%	?	?	?	13µM*	?
O=C(NCCc1ccccc1)c1ccc(CSc2nc3cccnc3n2Cc2ccc(F)cc2)cc1	/	/	/	/	-11%	/
CCC(C)NC(=O)c1cccc(NC(=O)c2nsc3ccccc23)c1 (centres undefined)	/	/	/	/	6µM*	/
Oc1ccc(-c2[nH]nc(-c3ccccc3)c2-c2nc3ccccc3[nH]2)cc1	-9%	-10%	-3%	2%	-2%	1%
Cc1cc(C)cc(NC(=O)c2cc(C)n(Cc3cccs3)c2C)c1	/	?	1.1µM*	0.71µM*	0.34µM*	?
Cc1ccc(N(C(=O)c2csnn2)C(C(=O)NC2CCCCC2)c2ccncc2)c(C)c1 (centres undefined)	/	7%	-3%	1%	1%	2%
O=C(O)CN1CCN(Cc2ccccc2F)C1=O	-40%	-7%	-7%	1%	-2%	0%
SMILES	SMN2 splice up	ELG1 repair inh	NPC1 prom act	Rab9 promoter act	FLuc counter	ELG1 genotox
CCOc1ccccc1N(CC(=O)NCCSc1ccccc1)S(=O)(=O)c1ccccc1	6%	/	/	/	-7%	/
CC1CCN(C(=O)/C=C/c2ccc(C(C)(C)C)cc2)CC1	22%	?	18%	29%	15µM*	?
O=C(Nc1ccc2ccccc2c1)c1ccc(Cl)cc1Cl	/	?	0.22µM*	0.4µM*	0.34µM*	2.1µM*
CCc1c(C)nc2ncnn2c1N1CCN(S(=O)(=O)c2ccc(OC)cc2)CC1	/	-16%	-5%	7%	4%	0%
CCOP(=O)(c1ccc(N(C)C)cc1)C(O)c1ccc(OC)cc1 (centres undefined)	/	22%	1%	-1%	1%	3%
O=C(CSc1oc(-c2ccccc2)nc1S(=O)(=O)c1ccc(Cl)cc1)c1ccccc1	-1%	/	/	/	-15%	/
CCCCn1c(NS(=O)(=O)c2ccccc2)c(S(=O)(=O)c2ccc(C)cc2)c2nc3ccccc3nc21	-33%	18µM*	-2%	-7%	4%	-11%
Cc1ccc(N=Cc2c(O)[nH]c3ccccc23)c([N+](=O)[O-])c1	22%	?	?	0.56µM*	?	?
COc1ccc2nc(-c3ccccc3)cc(C(=O)N3CCC3)c2c1	/	-27%	-1%	1%	?	-4%
CSc1ccc(/C=C/c2nc3ccccc3n2S(=O)(=O)c2ccc(F)c(C)c2)cc1	/	/	/	/	0.27µM*	/
O=c1c(-c2ccc(O)cc2)coc2cc(O)ccc12	13µM*	/	9.2µM*	10µM*	/	/
COc1ccc([C@H]2CC(=O)C=C(c3cc4ccccc4s3)C2)cc1OC	/	?	-3%	-2%	-20%	-4%
COc1ccc(N=C/C=C2\C=C(c3ccccc3)OC(C)(C)O2)cc1	?	?	-1%	3%	?	-7%
CC(C)C[C@@H](CSc1ccc(Br)cc1)N1CCN(C)CCC1=O	/	?	3.5µM*	?	19µM*	?
Cc1ccc(NC(=O)CCCOc2ccccc2)cc1S(=O)(=O)N1CCOCC1	/	?	0%	-1%	/	-3%
O=C(NN1C(=O)c2ccccc2NC1c1ccco1)c1ccc([N+](=O)[O-])cc1 (centres undefined)	19%	7%	5%	9%	-2%	2%
O=C(/C=C/c1ccc(F)cc1)NC(Cc1c[nH]c2ccccc12)C(=O)O (centres undefined)	/	1%	0%	-8%	?	0%
CCOC(=O)C1(CCOc2ccccc2)CCN(Cc2cccc(OC)c2O)CC1	/	?	8%	-8%	-4%	-7%
O=C(Nc1cc(-c2ccccc2)[nH]n1)c1ccccc1	/	?	0.56µM*	0.63µM*	4.8µM*	?
CC(Sc1nnc(-c2ccccc2)c(-c2ccccc2)n1)C(=O)NCC1CCCO1 (centres undefined)	/	?	/	/	/	-6%
CCOC(=O)CSc1nc2ccsc2c(=O)[nH]1	/	10%	1%	2%	-11%	2%
C#CC(C)(CC)NC(=O)c1cc2nc(C3CC3)cc(C(F)(F)F)n2n1 (centres undefined)	1%	0%	0%	19%	-3%	16%
CCc1ccc(/C=C\C(=O)N2CCc3ccccc3C2)cc1	-3%	?	3%	2%	7.6µM*	?
